How the values were obtained:
Assay in all cases: DAPPL (digital affinity profiling via proximity ligation, sequencing); 10 mM Tris-HCl pH 7.5, 50 mM NaCl, 1 mM DTT, 4% glycerol, room temperature, 30 min; GST-TFs on glutathione beads, 16-mer random dsDNA library, 0.1% formaldehyde crosslink after washing; high values mean tight binding
Conditions in all cases: protein: recombinant; tags: N-terminal GST; dsDNA, one strand shown
FLI1 = biological target: T1, FLI1 (Homo sapiens, UniProt Q01543 1-452)
T1 sequence: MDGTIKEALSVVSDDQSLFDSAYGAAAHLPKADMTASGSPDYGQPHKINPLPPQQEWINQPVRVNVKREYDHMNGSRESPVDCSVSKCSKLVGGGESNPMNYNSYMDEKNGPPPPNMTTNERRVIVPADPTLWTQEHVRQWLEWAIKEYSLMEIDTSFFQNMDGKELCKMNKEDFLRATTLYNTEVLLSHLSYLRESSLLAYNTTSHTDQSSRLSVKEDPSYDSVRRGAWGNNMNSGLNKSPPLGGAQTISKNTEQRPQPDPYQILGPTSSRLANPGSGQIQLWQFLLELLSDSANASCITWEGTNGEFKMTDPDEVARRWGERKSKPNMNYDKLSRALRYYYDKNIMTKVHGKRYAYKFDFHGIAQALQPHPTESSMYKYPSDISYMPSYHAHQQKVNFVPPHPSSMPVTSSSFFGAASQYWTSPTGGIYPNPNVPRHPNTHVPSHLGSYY
Procedure, shortened: (§1)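 After expression in yeast as GST fusions, human transcription factors were bound to glutathione beads, DNA-barcoded and mixed with a tag-only sample. The pools were incubated with 200 nmole of a 16-mer random double-stranded DNA library in Tris/NaCl/DTT/glycerol buffer (30 min, room temperature), washed and crosslinked with 0.1% formaldehyde. Proximity ligation with BsaI/T4 ligase ran for 1 h at 37 °C, before PCR amplification and sequencing on an Illumina NextSeq500. Binding signal is a hexamer's read frequency for a factor divided by its frequency for the tag-only sample.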

SPI1 = SPI1 (Homo sapiens, UniProt P17947 1-270)
Procedure, shortened: as §1

ELK3 = biological target: T2, ELK3 (Homo sapiens, UniProt P41970 1-407)
T2 sequence: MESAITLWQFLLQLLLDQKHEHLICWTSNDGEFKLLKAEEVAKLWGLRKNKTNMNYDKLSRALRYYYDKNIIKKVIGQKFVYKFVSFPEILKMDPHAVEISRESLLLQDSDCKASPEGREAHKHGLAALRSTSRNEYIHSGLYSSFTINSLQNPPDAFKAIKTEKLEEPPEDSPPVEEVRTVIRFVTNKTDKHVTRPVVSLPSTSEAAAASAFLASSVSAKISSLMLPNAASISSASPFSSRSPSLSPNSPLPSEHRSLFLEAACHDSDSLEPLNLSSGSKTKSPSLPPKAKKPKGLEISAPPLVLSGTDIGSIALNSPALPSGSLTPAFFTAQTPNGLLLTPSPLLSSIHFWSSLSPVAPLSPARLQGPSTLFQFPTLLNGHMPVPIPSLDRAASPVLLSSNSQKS
Procedure, shortened: as §1

ELK4 = biological target: T3, ELK4 (Homo sapiens, UniProt P28324-2 1-405)
T3 sequence: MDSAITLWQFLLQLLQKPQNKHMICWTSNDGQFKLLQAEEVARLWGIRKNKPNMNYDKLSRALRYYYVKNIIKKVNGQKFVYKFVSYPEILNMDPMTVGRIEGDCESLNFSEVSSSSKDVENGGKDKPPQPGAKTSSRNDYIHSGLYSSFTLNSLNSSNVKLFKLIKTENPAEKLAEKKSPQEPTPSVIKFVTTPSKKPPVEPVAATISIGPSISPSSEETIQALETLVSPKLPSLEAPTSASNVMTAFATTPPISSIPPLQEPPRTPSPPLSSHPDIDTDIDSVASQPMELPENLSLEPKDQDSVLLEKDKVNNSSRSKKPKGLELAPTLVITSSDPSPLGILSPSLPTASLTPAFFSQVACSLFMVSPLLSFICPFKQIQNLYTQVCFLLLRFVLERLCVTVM
Procedure, shortened: as §1

ETV3L = biological target: T4, ETV3L (Homo sapiens, UniProt Q6ZN32 1-361)
T4 sequence: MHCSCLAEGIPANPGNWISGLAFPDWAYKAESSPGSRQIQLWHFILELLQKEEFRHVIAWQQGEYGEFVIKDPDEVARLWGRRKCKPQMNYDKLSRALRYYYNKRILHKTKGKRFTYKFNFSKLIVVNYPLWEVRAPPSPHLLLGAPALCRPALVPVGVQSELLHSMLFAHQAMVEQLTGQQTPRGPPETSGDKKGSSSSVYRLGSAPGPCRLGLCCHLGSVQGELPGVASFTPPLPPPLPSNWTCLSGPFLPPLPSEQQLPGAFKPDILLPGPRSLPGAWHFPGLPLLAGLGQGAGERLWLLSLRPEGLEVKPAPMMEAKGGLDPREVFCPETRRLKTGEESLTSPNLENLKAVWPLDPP
Procedure, shortened: as §1

ETV7 = biological target: T5, ETV7 (Homo sapiens, UniProt Q9Y603 1-341)
T5 sequence: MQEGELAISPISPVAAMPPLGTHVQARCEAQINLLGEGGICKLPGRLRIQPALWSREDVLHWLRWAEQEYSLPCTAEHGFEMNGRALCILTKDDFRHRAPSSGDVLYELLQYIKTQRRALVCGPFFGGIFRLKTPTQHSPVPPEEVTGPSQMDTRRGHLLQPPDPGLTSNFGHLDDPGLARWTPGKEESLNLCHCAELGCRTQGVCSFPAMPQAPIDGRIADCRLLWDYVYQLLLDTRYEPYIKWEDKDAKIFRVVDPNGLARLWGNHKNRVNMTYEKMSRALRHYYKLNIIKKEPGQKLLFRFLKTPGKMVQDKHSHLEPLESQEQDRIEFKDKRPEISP
Procedure, shortened: as §1

ELF5 = biological target: T6, ELF5 (Homo sapiens, UniProt Q9UKW6-2 1-255)
T6 sequence: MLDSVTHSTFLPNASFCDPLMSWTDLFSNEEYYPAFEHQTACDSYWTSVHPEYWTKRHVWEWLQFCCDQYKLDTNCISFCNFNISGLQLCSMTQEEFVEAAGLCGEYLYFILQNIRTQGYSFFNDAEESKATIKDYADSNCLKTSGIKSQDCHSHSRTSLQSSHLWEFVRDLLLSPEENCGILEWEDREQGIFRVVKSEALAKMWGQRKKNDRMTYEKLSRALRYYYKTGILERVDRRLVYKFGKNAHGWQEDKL
Procedure, shortened: as §1

ETV6 = ETV6 (Homo sapiens, UniProt P41212 1-452)
Sequence of ETV6 (P41212 whole entry): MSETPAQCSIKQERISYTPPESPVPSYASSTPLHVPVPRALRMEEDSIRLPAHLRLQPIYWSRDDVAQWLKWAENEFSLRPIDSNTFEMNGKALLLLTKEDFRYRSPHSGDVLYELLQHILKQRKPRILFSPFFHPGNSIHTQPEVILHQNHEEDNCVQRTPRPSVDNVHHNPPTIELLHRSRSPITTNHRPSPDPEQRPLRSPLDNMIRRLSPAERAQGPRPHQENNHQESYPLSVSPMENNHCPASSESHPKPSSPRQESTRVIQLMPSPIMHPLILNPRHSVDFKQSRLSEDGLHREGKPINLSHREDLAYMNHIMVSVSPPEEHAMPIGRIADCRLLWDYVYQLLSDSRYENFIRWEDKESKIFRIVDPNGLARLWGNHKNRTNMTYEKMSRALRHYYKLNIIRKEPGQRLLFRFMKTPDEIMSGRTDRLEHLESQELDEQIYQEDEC
Procedure, shortened: as §1

GABPA = biological target: T7, GABPA (Homo sapiens, UniProt Q06546 1-454)
T7 sequence: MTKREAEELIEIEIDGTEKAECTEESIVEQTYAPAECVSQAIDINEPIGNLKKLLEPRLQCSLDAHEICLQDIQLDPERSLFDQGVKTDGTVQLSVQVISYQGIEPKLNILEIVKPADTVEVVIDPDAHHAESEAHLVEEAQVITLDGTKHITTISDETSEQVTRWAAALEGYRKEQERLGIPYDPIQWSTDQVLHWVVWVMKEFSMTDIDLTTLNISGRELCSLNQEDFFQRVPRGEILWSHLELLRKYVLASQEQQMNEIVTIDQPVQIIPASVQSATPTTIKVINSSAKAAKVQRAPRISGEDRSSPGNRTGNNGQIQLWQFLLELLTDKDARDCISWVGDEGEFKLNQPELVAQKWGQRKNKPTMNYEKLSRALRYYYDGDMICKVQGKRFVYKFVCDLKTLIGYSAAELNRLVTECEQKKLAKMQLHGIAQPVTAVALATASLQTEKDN
Procedure, shortened: as §1

ERG = biological target: T8, ERG (Homo sapiens, UniProt P11308 1-479)
T8 sequence: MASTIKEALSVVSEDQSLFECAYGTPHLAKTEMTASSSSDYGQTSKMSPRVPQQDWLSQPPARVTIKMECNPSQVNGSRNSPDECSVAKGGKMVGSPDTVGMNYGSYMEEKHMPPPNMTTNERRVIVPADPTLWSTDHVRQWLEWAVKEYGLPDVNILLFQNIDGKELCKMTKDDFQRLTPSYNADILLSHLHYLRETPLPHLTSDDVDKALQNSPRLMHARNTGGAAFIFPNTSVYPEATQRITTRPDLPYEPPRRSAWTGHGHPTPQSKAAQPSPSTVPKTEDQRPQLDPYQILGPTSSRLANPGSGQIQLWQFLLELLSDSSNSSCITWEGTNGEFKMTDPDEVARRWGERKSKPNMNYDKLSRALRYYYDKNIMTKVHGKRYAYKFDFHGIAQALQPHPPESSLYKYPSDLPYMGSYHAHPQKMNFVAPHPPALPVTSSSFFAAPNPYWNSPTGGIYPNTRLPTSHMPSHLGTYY
Procedure, shortened: as §1

ELF1 = ELF1 (Homo sapiens, UniProt P32519 1-619)
Sequence of ELF1 (P32519 whole entry): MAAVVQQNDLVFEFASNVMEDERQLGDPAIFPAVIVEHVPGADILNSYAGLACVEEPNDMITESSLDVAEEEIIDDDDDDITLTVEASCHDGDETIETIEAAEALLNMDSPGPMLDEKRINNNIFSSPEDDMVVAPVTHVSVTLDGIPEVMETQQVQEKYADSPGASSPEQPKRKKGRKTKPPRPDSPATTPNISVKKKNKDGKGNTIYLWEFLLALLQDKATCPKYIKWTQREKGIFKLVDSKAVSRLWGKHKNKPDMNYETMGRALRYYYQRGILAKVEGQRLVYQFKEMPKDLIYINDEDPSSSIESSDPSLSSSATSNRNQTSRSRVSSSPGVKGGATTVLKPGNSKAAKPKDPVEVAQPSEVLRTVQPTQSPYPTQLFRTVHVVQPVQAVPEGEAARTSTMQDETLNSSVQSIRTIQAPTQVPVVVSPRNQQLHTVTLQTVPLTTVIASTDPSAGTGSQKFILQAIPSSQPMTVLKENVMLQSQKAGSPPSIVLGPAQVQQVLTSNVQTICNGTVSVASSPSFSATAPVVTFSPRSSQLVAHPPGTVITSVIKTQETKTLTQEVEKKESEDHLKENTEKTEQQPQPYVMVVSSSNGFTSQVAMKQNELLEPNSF
Procedure, shortened: as §1

SPIB = SPIB (Homo sapiens, UniProt Q01892 1-262)
Sequence of SPIB (Q01892 whole entry): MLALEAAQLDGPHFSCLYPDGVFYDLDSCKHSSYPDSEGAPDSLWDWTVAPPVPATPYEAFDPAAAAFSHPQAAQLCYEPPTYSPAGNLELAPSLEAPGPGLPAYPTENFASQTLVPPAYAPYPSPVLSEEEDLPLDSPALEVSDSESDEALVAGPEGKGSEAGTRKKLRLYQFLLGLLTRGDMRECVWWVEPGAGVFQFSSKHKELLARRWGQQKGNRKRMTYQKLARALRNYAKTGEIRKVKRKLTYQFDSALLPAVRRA
Procedure, shortened: as §1

FEV = biological target: T9, FEV (Homo sapiens, UniProt Q99581 1-238)
T9 sequence: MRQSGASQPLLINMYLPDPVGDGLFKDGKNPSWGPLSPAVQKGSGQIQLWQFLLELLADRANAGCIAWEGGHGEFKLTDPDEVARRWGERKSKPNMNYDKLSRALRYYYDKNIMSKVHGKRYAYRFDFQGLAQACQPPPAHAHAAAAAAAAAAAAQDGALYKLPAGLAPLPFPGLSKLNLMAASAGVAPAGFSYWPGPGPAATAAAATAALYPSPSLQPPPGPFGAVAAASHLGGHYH
Procedure, shortened: as §1

ETV1 = ETV1 (Homo sapiens, UniProt P50549 1-477)
Sequence of ETV1 (P50549 whole entry): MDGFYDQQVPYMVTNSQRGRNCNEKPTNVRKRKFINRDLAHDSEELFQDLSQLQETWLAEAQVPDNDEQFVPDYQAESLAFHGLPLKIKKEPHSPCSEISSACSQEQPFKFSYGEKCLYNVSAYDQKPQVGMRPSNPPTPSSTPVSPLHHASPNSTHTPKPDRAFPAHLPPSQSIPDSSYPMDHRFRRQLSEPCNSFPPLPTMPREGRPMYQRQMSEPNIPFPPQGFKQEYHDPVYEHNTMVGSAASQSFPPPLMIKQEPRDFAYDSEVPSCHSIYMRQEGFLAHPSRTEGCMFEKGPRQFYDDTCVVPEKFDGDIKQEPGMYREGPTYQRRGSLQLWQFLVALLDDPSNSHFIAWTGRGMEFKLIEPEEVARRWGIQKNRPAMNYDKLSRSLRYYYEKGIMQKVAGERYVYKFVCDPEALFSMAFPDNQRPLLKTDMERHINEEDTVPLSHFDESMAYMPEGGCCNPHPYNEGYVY
Procedure, shortened: as §1

ERF = biological target: T10, ERF (Homo sapiens, UniProt P50548 1-548)
T10 sequence: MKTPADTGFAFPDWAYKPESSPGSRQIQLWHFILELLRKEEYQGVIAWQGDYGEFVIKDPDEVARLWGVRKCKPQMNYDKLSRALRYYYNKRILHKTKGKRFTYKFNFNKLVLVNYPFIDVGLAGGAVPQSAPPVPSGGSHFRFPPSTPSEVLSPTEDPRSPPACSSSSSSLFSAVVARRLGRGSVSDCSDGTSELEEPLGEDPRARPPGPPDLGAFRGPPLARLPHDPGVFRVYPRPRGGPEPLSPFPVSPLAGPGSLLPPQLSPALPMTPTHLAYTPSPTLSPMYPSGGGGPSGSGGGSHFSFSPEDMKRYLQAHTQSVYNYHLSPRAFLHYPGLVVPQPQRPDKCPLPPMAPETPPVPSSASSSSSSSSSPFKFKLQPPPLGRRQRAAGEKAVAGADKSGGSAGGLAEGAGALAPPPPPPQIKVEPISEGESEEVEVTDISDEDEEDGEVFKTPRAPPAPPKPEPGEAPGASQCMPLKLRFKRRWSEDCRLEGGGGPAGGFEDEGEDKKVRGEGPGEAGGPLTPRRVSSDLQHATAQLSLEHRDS
Procedure, shortened: as §1

ETS2 = biological target: T11, ETS2 (Homo sapiens, UniProt P15036 1-469)
T11 sequence: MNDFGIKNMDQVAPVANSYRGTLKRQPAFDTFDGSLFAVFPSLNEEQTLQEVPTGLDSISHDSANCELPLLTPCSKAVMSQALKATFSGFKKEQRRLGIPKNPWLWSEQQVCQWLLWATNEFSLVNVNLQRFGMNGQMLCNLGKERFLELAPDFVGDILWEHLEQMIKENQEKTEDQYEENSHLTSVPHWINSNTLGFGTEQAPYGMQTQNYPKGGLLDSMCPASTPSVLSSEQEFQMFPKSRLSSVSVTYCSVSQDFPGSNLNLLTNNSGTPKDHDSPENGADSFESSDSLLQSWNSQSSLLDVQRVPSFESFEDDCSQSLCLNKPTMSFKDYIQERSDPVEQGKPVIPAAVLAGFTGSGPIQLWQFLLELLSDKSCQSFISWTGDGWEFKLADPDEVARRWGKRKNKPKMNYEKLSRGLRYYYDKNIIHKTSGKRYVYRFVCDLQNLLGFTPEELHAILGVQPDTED
Procedure, shortened: as §1

SPDEF = biological target: T12, SPDEF (Homo sapiens, UniProt O95238 1-335)
T12 sequence: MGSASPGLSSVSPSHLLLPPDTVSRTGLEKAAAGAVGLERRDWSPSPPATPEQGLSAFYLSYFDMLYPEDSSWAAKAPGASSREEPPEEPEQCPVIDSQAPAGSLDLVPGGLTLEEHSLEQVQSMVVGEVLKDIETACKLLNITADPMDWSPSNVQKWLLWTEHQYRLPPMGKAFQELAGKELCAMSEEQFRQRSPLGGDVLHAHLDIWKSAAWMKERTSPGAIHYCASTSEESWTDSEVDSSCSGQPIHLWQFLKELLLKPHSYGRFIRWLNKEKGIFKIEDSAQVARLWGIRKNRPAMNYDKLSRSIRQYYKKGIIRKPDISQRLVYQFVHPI
Procedure, shortened: as §1

Sequence | binding signal (FLI1) | binding signal (SPI1) | binding signal (ELK3) | binding signal (ELK4) | binding signal (ETV3L) | binding signal (ETV7) | binding signal (ELF5) | binding signal (ETV6) | binding signal (GABPA) | binding signal (ERG) | binding signal (ELF1) | binding signal (SPIB) | binding signal (FEV) | binding signal (ETV1) | binding signal (ERF) | binding signal (ETS2) | binding signal (SPDEF)
AGTTGC | 1.04 fold enrichment (6-mer frequency, TF over GST control) | 1.07 fold enrichment (6-mer frequency, TF over GST control) | 1.03 fold enrichment (6-mer frequency, TF over GST control) | 1.02 fold enrichment (6-mer frequency, TF over GST control) | 1.01 fold enrichment (6-mer frequency, TF over GST control) | 1.11 fold enrichment (6-mer frequency, TF over GST control) | 1.02 fold enrichment (6-mer frequency, TF over GST control) | 1.03 fold enrichment (6-mer frequency, TF over GST control) | – | – | – | – | – | – | – | – | –
CGGGCT | 1.05 fold enrichment (6-mer frequency, TF over GST control) | – | 1.14 fold enrichment (6-mer frequency, TF over GST control) | 1.18 fold enrichment (6-mer frequency, TF over GST control) | 1.01 fold enrichment (6-mer frequency, TF over GST control) | – | – | – | 1.05 fold enrichment (6-mer frequency, TF over GST control) | 1.02 fold enrichment (6-mer frequency, TF over GST control) | 1.04 fold enrichment (6-mer frequency, TF over GST control) | 1.13 fold enrichment (6-mer frequency, TF over GST control) | 1.01 fold enrichment (6-mer frequency, TF over GST control) | 1.07 fold enrichment (6-mer frequency, TF over GST control) | 1.05 fold enrichment (6-mer frequency, TF over GST control) | 1.07 fold enrichment (6-mer frequency, TF over GST control) | 1.07 fold enrichment (6-mer frequency, TF over GST control)

From PMC7862700, “An all-to-all approach to the identification of sequence-specific readers for epigenetic DNA modifications on cytosine”
